# Source: PubChem BioAssay (NCATS)
# Inconclusive results are not listed. Where a call stands in place of a potency, no number is given. Active and inactive are the calls of the source. The call rests on the fitted dose curve; in most records, active means well fitted curve in the direction sought with a large enough effect; inconclusive means small, poorly fitted or top-dose-only effect, or another doubt; inactive means no such curve, though single readings can be large; an effect the other way counts as inactive or inconclusive.
# Experiments:
# [1] = qHTS of pediatric cancer cell lines to identify multiple opportunities for drug repurposing: Primary screen for Rh18 cells (AID 1347102); further: nearly all actives have a fitted effect of over 65% in size
# Summary of the method: (§1)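 Cells (500-1,000/well) rested 5 h, then received compounds for 48 h; metabolically active cells were measured by CellTiter-Glo luminescence. Final concentrations spanned up to 46 µM (MIPE, 11-point) or 0.59 nM-46 µM (NPC, 8-point) in primary screens, 11-point in follow-ups.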
# [2] = qHTS of pediatric cancer cell lines to identify multiple opportunities for drug repurposing: Primary screen for OHS-50 cells (AID 1347103); further: nearly all actives have a fitted effect of over 40% in size
# Summary of the method: as §1
# [3] = qHTS of pediatric cancer cell lines to identify multiple opportunities for drug repurposing: Primary screen for RD cells (AID 1347104); further: nearly all actives have a fitted effect of over 55% in size
# Summary of the method: (§2)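 ATP-based luminescence (CellTiter-Glo) quantifies viability after a 48-hour exposure. Compounds are dosed across 8 or 11 final concentrations; DMSO and 2.3 µM bortezomib serve as controls.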
# [4] = qHTS of pediatric cancer cell lines to identify multiple opportunities for drug repurposing: Primary screen for MG 63 (6-TG R) cells (AID 1347105); further: nearly all actives have a fitted effect of over 50% in size
# Summary of the method: as §2
# [5] = qHTS of pediatric cancer cell lines to identify multiple opportunities for drug repurposing: Primary screen for control Hh wild type fibroblast cells (AID 1347106);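 further: series mostly up to about 46 µM; a drop in luminescence marks cytotoxicity and a rise apparent proliferation; nearly all actives have a fitted effect of over 55% in size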
# Summary of the method: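 Viability after 48 h compound treatment at 37C, 500-1,000 cells/well, read as ATP luminescence with CellTiter-Glo. Primary screens used 11-point (MIPE, 0.78 nM-46 µM) or 8-point (NPC, 0.59 nM-46 µM) final concentrations; follow-up screens used 11-point dilutions.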
# [6] = qHTS of pediatric cancer cell lines to identify multiple opportunities for drug repurposing: Primary screen for Rh30 cells (AID 1347107); further: series mostly up to about 46 µM; nearly all actives have a fitted effect of over 75% in size
# Summary of the method: as §1
# [7] = qHTS of pediatric cancer cell lines to identify multiple opportunities for drug repurposing: Primary screen for Rh41 cells (AID 1347108);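 further: series mostly up to about 46 µM; luminescence drop marks cytotoxic hits; nearly all actives have a fitted effect of over 70% in size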
# Summary of the method: as §2
# [8] = qHTS of pediatric cancer cell lines to identify multiple opportunities for drug repurposing: Confirmatory screen for NB1643 cells (AID 1347109); further: nearly all actives have a fitted effect of over 45% in size
# Summary of the method: as §1
# [9] = qHTS of pediatric cancer cell lines to identify multiple opportunities for drug repurposing: Confirmatory screen for A673 cells (AID 1347110);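 further: cells exposed to compound for 48 h before the viability read; nearly all actives have a fitted effect of over 65% in size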
# Summary of the method: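 Cells plated at 500-1,000/well were treated five hours later with multi-point dilutions up to 46 µM final. After two days, CellTiter-Glo was added and luminescence read.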
# [10] = qHTS of pediatric cancer cell lines to identify multiple opportunities for drug repurposing: Confirmatory screen for SK-N-MC cells (AID 1347111);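 further: potency means the concentration at half of the fitted maximal effect; cells exposed to compound for 48 h before the readout; nearly all actives have a fitted effect of over 70% in size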
# Summary of the method: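 Seed 500-1,000 cells/well; rest 5 h at 37 degrees C. Pin-transfer compounds, 11-point titration. Incubate 48 h. Add CellTiter-Glo, 15 min RT, read luminescence.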
SMILES,Potency [1],Potency [2],Potency [3],Potency [4],Potency [5],Potency [6],Potency [7],Potency [8],Potency [9],Potency [10]
COc1ccc(/C=N/NC(=O)c2ccncc2)cc1OC,inactive,inactive,inactive,inactive,inactive,inactive,inactive,,,
NCCNC(=O)c1ccc(Cl)cn1,inactive,inactive,inactive,inactive,inactive,inactive,inactive,,,
C[C@@H](O)[C@H]1C(=O)N2C(C(=O)O)=C([C@H]3CCCO3)S[C@H]12,inactive,inactive,inactive,inactive,inactive,inactive,inactive,,,
C=CCN1CCc2nc(N)sc2CC1,inactive,inactive,inactive,inactive,inactive,inactive,inactive,,,
O=C(O)CCc1nc2ccccc2[nH]1,inactive,inactive,inactive,inactive,inactive,inactive,inactive,,,
Oc1ccccc1C=NCc1ccccc1,inactive,inactive,inactive,inactive,inactive,inactive,inactive,,,
CCOc1ccc(NC(C)=O)cc1,inactive,inactive,inactive,inactive,inactive,inactive,inactive,,,
CCCc1ncc(C[n+]2ccccc2C)c(N)n1,inactive,inactive,inactive,inactive,inactive,inactive,inactive,,,
C[N+]1(C)CCC(=C(c2ccccc2)c2ccccc2)CC1,inactive,inactive,inactive,inactive,inactive,inactive,inactive,,,
CCOc1ccccc1OCCN[C@H](C)Cc1ccc(OC)c(S(N)(=O)=O)c1,inactive,inactive,inactive,inactive,inactive,inactive,inactive,,,
CCCCCCCCCCCCCC(=O)OC(C)C,inactive,inactive,inactive,inactive,inactive,inactive,inactive,,,
Cc1cc(C)cc(OCC2CNC(=O)O2)c1 (configuration not stated),inactive,inactive,inactive,,inactive,inactive,,,,
NCCNc1cccc2ccccc12,inactive,inactive,inactive,inactive,inactive,inactive,inactive,,,
CN(C)CCOC(=O)C(c1ccccc1)C1(O)CCCC1 (configuration not stated),inactive,inactive,inactive,inactive,inactive,inactive,inactive,,,
CCCCCCCCOc1ccc(C(=O)c2ccccc2)c(O)c1,inactive,inactive,inactive,,inactive,inactive,,,,
O=[N+]([O-])c1ccc(/C=N\O)o1,inactive,inactive,inactive,inactive,inactive,inactive,inactive,inactive,inactive,5.85 µM (active)
Cc1cccc(C)c1NC(=O)c1ccccc1C(=O)O,inactive,inactive,inactive,inactive,inactive,inactive,inactive,,,
O=C1OC2(c3ccccc31)c1cc(Br)c(O)c(Br)c1Oc1c2cc(Br)c(O)c1Br,inactive,inactive,inactive,inactive,inactive,inactive,inactive,,,
Nc1ccc(C(=O)NCC(=O)O)cc1,inactive,inactive,inactive,inactive,inactive,inactive,inactive,,,
CCCCCCCCCCCCCCCC(=O)O,inactive,inactive,inactive,inactive,inactive,inactive,inactive,,,
CO[C@]12C[C@@H](COC(=O)c3cncc(Br)c3)CN(C)[C@@H]1Cc1cn(C)c3cccc2c13,inactive,inactive,inactive,inactive,inactive,inactive,inactive,,,
Cc1cccc(C)c1NC(=O)CN1CCCC1,inactive,inactive,inactive,inactive,inactive,inactive,inactive,,,
OC1C(O)C(O)C(O)C(O)C1O (configuration not stated),inactive,inactive,inactive,inactive,inactive,inactive,inactive,,,
C#C[C@]1(O)CC[C@H]2[C@@H]3[C@H](C)CC4=C(CCC(=O)C4)[C@H]3CC[C@@]21C,inactive,inactive,inactive,inactive,inactive,inactive,inactive,,,
CC(C)Cc1ccc(CC(=O)O)cc1,inactive,inactive,inactive,inactive,inactive,inactive,inactive,,,
c1ccc(CC2=NCCN2)cc1,inactive,inactive,inactive,inactive,inactive,inactive,inactive,,,
NC1CCN(c2nc3c(cc2F)c(=O)c(C(=O)O)cn3-c2ccc(F)cc2F)C1 (configuration not stated),inactive,inactive,inactive,inactive,inactive,inactive,inactive,,,
Cc1ccccc1OCC(O)CO (configuration not stated),inactive,inactive,inactive,inactive,inactive,inactive,inactive,,,
COc1cc(NS(=O)(=O)c2ccc(N)cc2)ncn1,inactive,inactive,inactive,inactive,inactive,inactive,inactive,,,
